Assay outcomes as filed in PubChem.
Most compounds without a hit are left out; they make up all but 22% or so of the library.
Pf growth 96h = Primary qHTS for delayed death inhibitors of the malarial parasite plastid, 96 hour incubation | P. falciparum luciferase reporter growth, 96 h | Potency, µM (doses to about 28.7 µM), hits mostly inhibitors | AID 504834, 2011 | 6.9% of 320,000 active
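Readout is luminescence from an integrated firefly luciferase in P. falciparum. Red cells, 2% hematocrit and 0.05% parasitemia final, were cultured with compound through two parasite generations (96 hours) at 37 C, 5% CO2.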
LmPK inhibitor = qHTS Assay for Inhibitors of Leishmania Mexicana Pyruvate Kinase (LmPK) | 0.37% of 290,000 active | AID 1721, 2009 | Potency, µM (series often up to 57.5 µM), usual class: inhibitors | purified LmPK, Kinase-Glo ATP luminescence, 1 h
Target sequence (Q27686 whole entry, looked up): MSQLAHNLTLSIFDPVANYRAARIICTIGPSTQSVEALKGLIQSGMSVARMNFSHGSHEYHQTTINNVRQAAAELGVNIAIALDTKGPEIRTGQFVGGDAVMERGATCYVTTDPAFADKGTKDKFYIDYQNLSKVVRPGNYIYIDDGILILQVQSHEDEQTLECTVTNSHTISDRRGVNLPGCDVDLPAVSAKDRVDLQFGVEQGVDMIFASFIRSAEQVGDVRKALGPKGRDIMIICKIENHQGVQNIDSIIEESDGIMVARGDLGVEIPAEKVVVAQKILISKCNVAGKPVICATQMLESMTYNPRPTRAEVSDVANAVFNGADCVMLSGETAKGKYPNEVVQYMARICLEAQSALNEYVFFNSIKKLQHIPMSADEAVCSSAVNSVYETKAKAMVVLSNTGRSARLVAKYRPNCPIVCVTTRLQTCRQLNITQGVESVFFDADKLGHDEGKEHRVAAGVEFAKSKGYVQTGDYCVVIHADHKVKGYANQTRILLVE
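In 50 mM imidazole pH 7.2 with 7 mM MgCl2, LmPK (0.1 nM) turned over PEP (0.5 mM) and ADP (0.1 mM) for 1 h at room temperature. Luciferase read-out of ATP.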
Cycloheximide cs = Cycloheximide Counterscreen for Small Molecule Inhibitors of Shiga Toxin; cell reporter, cycloheximide protein synthesis inhibition counterscreen; max response, %; 12% of 300,000 active; AID 2314, 2010; in the data active means max response mostly above about 13%, no sharp cut-off; inactive means mostly below about 14%; further: read at 38.3 µM for the half of the compounds with a filed dose
Pf growth 48h = Primary qHTS for delayed death inhibitors of the malarial parasite plastid, 48 hour incubation. P. falciparum luciferase growth in erythrocytes, 48 h. Potency, µM (series often up to 28.7 µM), hits mostly inhibitors. 5.9% of 310,000 active. AID 504832, 2011
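Luciferase-expressing P. falciparum in infected erythrocytes (2% hematocrit, 0.1% parasitemia final) in RPMI 1640/0.5% Albumax were exposed to compound for 48 hours at 37 C, 5% CO2; growth read as luminescence.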
Shiga toxin inh = A qHTS for Small Molecule Inhibitors of Shiga Toxin. Vero cells, Shiga toxin protein synthesis inhibition reporter. inhibition, % at 38.7 µM. 9.2% of 290,000 active. AID 2315, 2010; in the data active means inhibition mostly above about 28%, no sharp cut-off; inactive means mostly below about 43%
Each line names hits and unclear results; the compound was inactive in the other large screens; ! = not active in a repeat. Unless noted, the call rests on the fitted dose curve; in most records, active means well fitted inhibition curve with a large enough effect; inconclusive means small, poorly fitted or top-dose-only effect, or another doubt; inactive means no such curve, though single readings can be large or run the other way.

O=C(CCCOC(=O)c1ccc(O)cc1O)c1ccc(Br)cc1	none (no result: LmPK inhibitor, Cycloheximide cs, Shiga toxin inh)
CC(C)(C)c1ccc(C(=O)NNC(=S)NCC2CCCO2)cc1 (stereo not given)	none
CCc1ccccc1NC(=O)c1ccc2nc(N3CCOCC3)sc2c1	none
CS(=O)(=O)N1CCC(Oc2ccccc2C(=O)N2CCN(CC3CC3)CC2)CC1	none
CN1C2CCC1/C(=C\c1ccccc1F)C(=O)/C2=C/c1ccccc1F	Pf growth 96h inconclusive, Pf growth 48h inconclusive
S=C(NCCc1ccccc1)NCCc1cnc[nH]1	Pf growth 96h inconclusive, Cycloheximide cs 16 (no result: Shiga toxin inh)
CCOc1cc(S(=O)(=O)N2CC=C(c3ccc(F)cc3)CC2)c(OCC)cc1-n1cnnn1	Pf growth 96h inconclusive, Pf growth 48h 7.4µM
COc1cc(/C=N/NC(=O)C2COc3ccccc3O2)ccc1O (stereo not given)	none
CCn1cc(CN2CCC(n3nccc3NC(=O)CCOc3ccccc3)CC2)c(C)n1	none
C/C(=N\NC(=O)c1ccn(C)n1)c1ccc(NC(=O)c2cccc(F)c2)cc1	Cycloheximide cs 58, Shiga toxin inh 170
CC(=O)NCCC(=O)Nc1nc2c(ccc3ccccc32)s1	Cycloheximide cs 14.9
C/C(=N\NC(=O)Cn1ccc(C(F)(F)F)n1)c1ccco1	none
Cc1ccc(S(=O)(=O)N(C)CC(=O)N2CCCCCC2)cc1	Pf growth 96h inconclusive
COc1ccc(OC)c(C2=Nn3c(nnc3C3CCCCC3)SC2)c1	Pf growth 96h 9.28µM, Pf growth 48h inconclusive
O=C(CCC(=O)N1CCSc2ccccc21)NC1CCCCC1	Pf growth 96h inconclusive
CN(C)S(=O)(=O)c1ccc(NC(=O)CCCNC(=O)c2ccc(Cl)cc2)cc1	none
Cc1ccccc1-c1nnc(-c2ccccc2C)o1	Cycloheximide cs 23.4, Shiga toxin inh 42.2
Cc1ccc(CNC(=O)CCc2cn(C)c3ccccc23)cc1	Pf growth 96h 13µM
CC(C)NCC(O)COc1ccc(CCOCC2CC2)cc1 (stereo not given)	Pf growth 96h 3.4µM!, Pf growth 48h 13µM!
COc1cccc(NC(=O)CN(C)S(=O)(=O)c2ccc3c(c2)CCC(=O)N3)c1	Pf growth 96h 7.4µM
CCOC(=O)c1c(C)[nH]c(C(=O)N2CCCC(C(=O)c3ccccc3OC)C2)c1C (stereo not given)	Cycloheximide cs 11.6, Pf growth 48h inconclusive
CC1CCCCN1Cc1c(O)ccc2c(=O)c(-c3nc4ccccc4s3)coc12 (stereo not given)	Pf growth 96h 10µM, Cycloheximide cs 28, Pf growth 48h 2.1µM, Shiga toxin inh 61
CC(C)(C)C(=O)Nc1ccc(NC(=O)c2ccco2)nc1	none
CCOC(=O)c1c(CSCc2ccccc2)oc2ccc(O)c(CN(C)C)c12	Pf growth 96h 5.9µM, Pf growth 48h 5.9µM
CC(NC(=S)Nc1ccc(S(=O)(=O)N2CCOCC2)cc1)C1CC2CCC1C2 (stereo not given)	Pf growth 96h inconclusive, Pf growth 48h inconclusive
CCCCN(C)C(=O)c1sc2ncn(CC)c(=O)c2c1C	Pf growth 96h 10.4µM
CCc1ccc(NC(=O)c2cc(C)no2)cc1	Cycloheximide cs 46.6, Shiga toxin inh 70.1
Cc1ccc(-n2[nH]c(C)c(C=Nc3ccc4[nH]c(=O)[nH]c4c3)c2=O)cc1	none
CC(NC(=O)COC(=O)Cc1ccc(-c2ccccc2)cc1)c1ccccc1 (stereo not given)	none
O=C(NCCc1ccc(Cl)cc1)c1ccc(Br)s1	Pf growth 96h inconclusive, Cycloheximide cs 45, Shiga toxin inh 55
COc1cc(C(c2c(C)[nH][nH]c2=O)c2c(C)[nH][nH]c2=O)ccc1OC(=O)c1cccc(C)c1	none (no result: Pf growth 96h, LmPK inhibitor, Pf growth 48h)
N#Cc1cccc(NC(=O)COC(=O)Cn2nc(-c3ccccc3)oc2=O)c1	none (no result: LmPK inhibitor, Cycloheximide cs, Shiga toxin inh)
OCCNCC(O)CN1c2ccccc2Sc2ccccc21 (stereo not given)	Pf growth 96h inconclusive, Pf growth 48h inconclusive
CCc1ccc2[nH]c(=O)c(CN(Cc3ccccc3OC)C(=O)Nc3ccccc3OC)cc2c1	Pf growth 48h 11.7µM (no result: Pf growth 96h)
CC(=O)N1CCc2ccc(S(=O)(=O)N3CCc4ccccc43)cc21	Pf growth 48h 13µM
CCOC(=O)c1c(NC(=O)Nc2cccc(Cl)c2)sc(C)c1C	Pf growth 48h inconclusive (no result: Pf growth 96h)
Cc1cc(C(=O)Nc2ccc(F)c(Cl)c2)on1	Cycloheximide cs 19.5, Pf growth 48h inconclusive
C(#Cc1ccccc1)CN1CCN(c2ccccn2)CC1	Pf growth 96h inconclusive, Cycloheximide cs 25
CCc1ccc(NC(=O)c2cccc(C(=O)Nc3ccc(CC)cc3)n2)cc1	Pf growth 96h inconclusive, Pf growth 48h inconclusive
COc1ccccc1CNC(=O)Cn1c(=O)c2cccn2c2cccnc21	none
Cc1ccc(S(=O)(=O)N(C)C)cc1NC(=O)CSc1nc2ccccc2c(=O)n1CC1CCCO1 (stereo not given)	Pf growth 96h inconclusive, Pf growth 48h inconclusive
Cc1oc2ccc(OC(=O)N(C)C)cc2c1C(=O)OC(C)C	Pf growth 96h 2.94µM, Pf growth 48h inconclusive
O=[N+]([O-])c1cccc(/C=N/N=C\c2ccccc2)c1	Pf growth 96h 13µM, Cycloheximide cs 36, Shiga toxin inh 56
O=C(Nc1cccc(Cl)c1)Nc1ccnc(-c2cccnc2)n1	Pf growth 48h 10µM
NC(=O)CSc1nnnn1-c1ccc(OC(F)(F)F)cc1	Pf growth 96h 0.185µM
NNCCc1ccccc1	Pf growth 96h inconclusive, Cycloheximide cs 46.8, Pf growth 48h inconclusive, Shiga toxin inh 110.0
CCO/C=C1/C(=O)N(c2ccc(OC)cc2)C(=O)c2ccccc21	none
Cc1ccc(NC(=O)C2CCN(S(=O)(=O)c3ccc4c(c3)NC(=O)C(C)S4)CC2)c(Cl)c1 (stereo not given)	Pf growth 96h inconclusive, Cycloheximide cs 16, Pf growth 48h 10µM
COc1ccccc1C(=O)NCCOc1ccc(C(C)(C)C)cc1	Pf growth 96h 14.7µM, Pf growth 48h inconclusive
CSCc1ccc(C(=O)NC2CC(C)(C)Cc3c2cnn3-c2ccc(F)cc2)o1 (stereo not given)	Pf growth 96h inconclusive, Cycloheximide cs 28.0, Pf growth 48h inconclusive
CCCN(CCC)C(=O)Cn1c(=O)n(CCC(=O)NCCc2ccccc2)c(=O)c2ccccc21	Pf growth 96h 9.28µM (no result: Pf growth 48h)
Cc1ccc2nc(Cc3ccc(N)cc3)[nH]c2c1	Cycloheximide cs 20, Shiga toxin inh 75
CC(=O)Nc1cccc(CCc2nc3ccccc3[nH]2)c1	Pf growth 96h inconclusive, Cycloheximide cs 22.8 (no result: Shiga toxin inh)
COc1ccc(CNC(=O)c2cc(-c3ccco3)on2)cc1	Pf growth 48h inconclusive
